Screening data deposited in PubChem by National Center for Advancing Translational Sciences (NCATS).
A selection: hits, their analogues and other compounds. The true share with any hit is near 4.6%.
D1 ag = human D1 receptor agonism; AID 504660; HEK293 T-REx D1 cells, calcium flux, agonist mode; activation, % at 2 µM; actives 1% (n = 360,000); P21728
Target sequence (P21728 whole entry, looked up): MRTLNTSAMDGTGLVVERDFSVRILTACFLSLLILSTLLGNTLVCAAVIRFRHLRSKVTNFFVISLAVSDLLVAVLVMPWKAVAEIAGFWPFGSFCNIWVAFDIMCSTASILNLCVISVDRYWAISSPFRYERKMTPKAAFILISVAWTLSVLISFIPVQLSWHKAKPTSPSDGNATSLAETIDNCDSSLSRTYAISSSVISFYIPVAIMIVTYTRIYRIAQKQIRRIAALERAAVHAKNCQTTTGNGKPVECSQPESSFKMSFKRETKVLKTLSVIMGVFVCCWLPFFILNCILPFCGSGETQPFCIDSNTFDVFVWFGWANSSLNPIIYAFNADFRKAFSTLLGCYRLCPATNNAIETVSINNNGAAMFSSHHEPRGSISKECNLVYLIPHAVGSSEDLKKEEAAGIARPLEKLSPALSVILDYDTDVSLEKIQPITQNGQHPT
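Inducible HEK293 T-REx D1 cells, force-coupled to calcium signalling, were plated at 4000 cells/well with tetracycline and held overnight at 30 C. After no-wash calcium dye loading, compound-evoked calcium rise over 180 s flagged agonists.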
TRHR agonist = activates the human TRH receptor; P34981; activation, % at 2 µM; TRHR cells, calcium flux fluo-8, FDSS agonist mode; actives 0.18% (n = 360,000)
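Fluo-8-loaded TRHR cells; 10 s baseline, compound added, kinetic Ca2+ fluorescence read 1/s, agonist mode.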
D1 PAM = potentiators of human D1 dopamine receptor. HEK293 TREx D1 cells, calcium flux, dopamine EC20 potentiation. actives 0.036% (n = 360,000). potentiation, % at 10 µM. AID 504651; in the data active means potentiation above about 30%
Epigenetic derep = epigenetic control regulation, reporter derepression; murine LDR cells, GFP reporter derepression, 30 h; Potency, µM (highest dose often 53.9 µM), usual class: activators; actives 0.2% (n = 280,000); active means well fitted activation curve with a large enough effect; further: nearly all actives have a fitted effect of over 60% in size
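GFP-positive cell count by laser-scanning cytometry (objects 20–120 um) after 30 h, 37 C compound exposure of murine LDR cells; reporter is CMV-GFP integrated at a silenced locus, inducible by HDAC or DNMT inhibitors.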
TRHR PAM = TRH receptor (human) allosteric enhancement. TRHR cells, fluo-8 calcium fluorescence, EC20 TRH enhancement. enhancement, % at 2 µM. actives 0.66% (n = 360,000); in the data active means enhancement above about 30%
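Enhancer read-out: after compound pinning and an initial kinetic agonist-mode read, an EC20 of TRH (10 nM final) was injected and fluo-8 calcium signal (Ex 480/Em 530) followed at 1 s/cycle for 100 cycles in TRHR-expressing cells.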
D1 antagonist = human D1 dopamine receptor antagonism; P21728; HEK293 TREx D1 cells, calcium flux, dopamine EC80; stronger effect = lower value; activity change, negative = inhibition, % at 10 µM; actives 3.2% (n = 360,000); in the data active means activity change below about -30%
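Tetracycline-induced HEK293 T-REx cells with force-coupled D1 receptor were loaded with a no-wash calcium dye. Compound was added after a 10 s baseline and read kinetically for 180 s; EC80 dopamine was then added and calcium flux followed another 180 s.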
Hits are given with their value; i = inactive; nt = no result shown. Unless noted, no stated cut-off is given here; in the data, active means activation above about 30%; inactive means the rest.

SMILES | D1 ag | TRHR agonist | D1 PAM | Epigenetic derep | TRHR PAM | D1 antagonist
COc1cc(CC(NC(C)=O)C(=O)NC2CCN(c3c(Cc4ccccc4)c(C)nc4ncnn34)CC2)cc(OC)c1 (centres undefined) | i | i | i | i | i | i
COc1ccc(C(=O)C(C)OC(=O)CCN2C(=O)C3CC=CCC3C2=O)cc1 (centres undefined) | i | i | i | nt | i | -35
CC(C)C(=O)Nc1cccc(C(=O)Nc2nnc(CC(C)(C)C)s2)c1 | i | i | i | i | i | i
COc1ccc(Cc2nc3ccc(C(=O)N(C)Cc4cc(C)[nH]n4)cc3o2)cc1OC | i | i | i | nt | i | i
CC(=O)c1ccc(OCCCC(=O)NC2CCCc3ccccc32)cc1 (centres undefined) | i | i | i | i | i | -32
CCSc1ncc(/C=N/Nc2ccc([N+](=O)[O-])cc2)n1C | 37 | i | i | i | i | i
COc1ccccc1NC(=O)Cn1c(C)cc(C)c(C#N)c1=O | i | i | i | i | i | i
COc1cc(C2C(=O)N(C3CCCCCC3)CC(=O)N2CCC2=CCCCC2)ccc1OC(C)C (centres undefined) | i | i | i | i | i | i
Cc1ccc(OCCn2c(=O)n(C)c3ccccc32)cc1 | i | i | i | i | i | i
CCOC(=O)SC1=N/C(=C\c2ccc(N(C)C)cc2)C(=O)S1 | 33 | i | i | i | i | i
CCC1CCC(C(=O)NC(C(=O)Nc2cccc(OC)c2)C(C)C)CC1 (centres undefined) | i | i | i | i | i | -32.0
Cc1c(C(=O)O)oc2c1ccc1ccccc12 | i | i | i | i | i | i
CCOc1ccc(NC(=O)c2ccc(F)c(S(=O)(=O)NCc3ccc4c(c3)OCO4)c2)cc1 | i | i | i | i | i | -34
Cc1ccc(OCc2cc(=O)n3cc(C)sc3n2)c(C)c1 | i | i | i | i | i | i
Cc1ccc(CN2COc3c(Cl)cc4c(-c5ccccc5)cc(=O)oc4c3C2)cc1 | i | i | i | i | i | -32
Cc1ccc(C(=O)COC(=O)CCN2C(=O)C3C4CCC(C4)C3C2=O)cc1[N+](=O)[O-] (centres undefined) | i | i | i | nt | i | -42
CCc1nn2c(=O)cc(COc3ccc(/C=C(\C#N)C(=O)Nc4ccc(C)cc4)cc3)nc2s1 | i | i | i | i | i | i
N#Cc1cccc(NC(=O)COC(=O)Cn2nc(-c3ccccc3)oc2=O)c1 | i | i | nt | nt | i | -85
CCc1ccc(O)c(CNCCNCc2cc(CC)ccc2O)c1 | 30.6 | i | i | nt | i | i
CC(CNC(=O)Cc1ccc(NC(=O)N2CCSc3ncccc32)cc1)c1ccccc1 (centres undefined) | i | i | i | i | i | i
COc1ccc(-n2c(/C=C/c3cccc4ccccc34)nc3ccccc3c2=O)cc1Cl | i | i | i | i | i | i
CN(c1ccccc1)S(=O)(=O)c1cccc(NC(=O)CCNC(=O)c2ccccc2)c1 | i | i | i | nt | i | -43.3
Cc1ccc2nc(-c3ccsc3)c(Nc3ccc(Cl)cc3)n2c1 | i | i | i | i | i | i
CC(C)(C)OC(=O)N1CCC(c2c(C(=O)NCCN3CCC(Cc4ccccc4)CC3)cnn2-c2ccc(F)cc2)CC1 | 40 | i | i | i | i | i
O=C(NC1CC1)c1c[nH]c2ccc(S(=O)(=O)Nc3cccc(C(F)(F)F)c3)cc2c1=O | i | i | i | i | 40 | i
SMILES | D1 ag | TRHR agonist | D1 PAM | Epigenetic derep | TRHR PAM | D1 antagonist
O=C(CCCn1c(SCC(=O)Nc2ccccc2Cl)nc2ccccc2c1=O)NCC1CCCO1 (centres undefined) | i | i | i | nt | i | -33.5
CCCCCCCCCCSc1n[nH]c(NC(C)=O)n1 | i | i | i | i | i | -40.5
COc1cccc(-c2csc(N3CCN(C(=S)NCC(C)C)CC3)n2)c1 | i | i | i | nt | i | i
Cc1ccc(CN2C3CCCC2CC(NC(=O)c2ccc(C)cc2)C3)cc1 (centres undefined) | i | i | i | i | i | -68
COc1cccc(NC(=O)CN(c2ccc([N+](=O)[O-])cc2)S(=O)(=O)c2ccccc2)c1 | i | i | i | i | i | i
COc1ccc(S(=O)(=O)N(CC(=O)NCCc2ccccc2)c2ccc(Cl)cc2)cc1 | 40.4 | i | i | i | i | i
O=C(Cn1nnnc1-c1ccccc1F)Nc1ccc(F)c(F)c1 | i | i | i | i | i | i
CC(Oc1ccccc1)C(=O)Nc1cccc(-c2nc3ccccc3[nH]2)c1 (centres undefined) | i | i | i | i | i | -40.3
COc1ccc(NS(=O)(=O)c2ccc(C(=O)N(C)Cc3cccs3)cc2)cc1 | 59.6 | i | i | nt | i | -34.8
CCOC(=O)/C(C#N)=C\c1ccc(N2CCN(C/C=C/c3ccccc3)CC2)cc1 | 109 | i | i | i | i | i
CCCCN(CC)S(=O)(=O)c1ccc(C(=O)Nc2nnc(-c3cccs3)o2)cc1 | 39.8 | i | i | i | i | i
CCOC(=O)C1=C(C)N=c2s/c(=C/c3ccc(OCC(=O)O)cc3)c(=O)n2C1c1ccc(SC)cc1 (centres undefined) | 30.4 | i | i | nt | i | i
O=C(NNC(=O)c1ccccc1[N+](=O)[O-])Nc1ccc(Cl)cc1 | i | i | i | i | i | i
CN(Cc1ccccc1)C(=O)C(C(=O)c1ccc(F)cc1)n1cc(Cl)ccc1=O (centres undefined) | i | i | i | i | i | i
COc1ccc(CNCCC(c2ccc3c(c2)OCO3)c2ccccc2OC)cc1 (centres undefined) | 80 | i | i | i | i | i
CCOc1ccc(C(=O)c2cn(Cc3ccc(OC)cc3)c3cc(OC)c(OC)cc3c2=O)cc1 | i | i | i | i | i | i
Cc1cccc(C)c1NC(=O)CSc1ncc2c(n1)-c1ccc(Cl)cc1N(Cc1ccccc1)S2(=O)=O | i | i | i | i | i | i
Cc1ccc2cc(CN(Cc3nnnn3Cc3ccco3)CC3CCCO3)c(=O)[nH]c2c1C (centres undefined) | i | i | i | i | i | -35
Cc1ccc(C(=O)c2cn(Cc3c(F)cccc3Cl)c3nc(C)ccc3c2=O)cc1 | i | i | i | i | i | i
O=[N+]([O-])c1ccc2nc(NS(=O)(=O)c3ccccc3[N+](=O)[O-])sc2c1 | 68.4 | i | nt | nt | i | -38.8
Cc1ccc(C(=O)NC(=S)Nc2ccccc2C(F)(F)F)cc1C | i | i | i | i | i | i
O=C(c1cccc([N+](=O)[O-])c1)N1c2nc(-c3ccco3)nn2C2(CCCCC2)[C@@H]2CCCC[C@@H]21 | i | i | i | i | i | i
COC(=O)c1sc(N/N=C/c2ccc(C(C)C)cc2)nc1C | i | i | nt | nt | i | -37.2
Cc1ccc(-n2ncc(C(=O)NCCc3ccsc3)c2C2CCN(C(=O)OC(C)(C)C)CC2)c(C)c1 | i | i | i | i | i | i
CCOC(=O)c1cccc(NS(=O)(=O)c2ccc3[nH]c4c(c3c2)CCCC4)c1 | i | i | i | i | i | i
CCOCCCN1C(=O)CN(C2CCCCC2)C(=O)C1c1ccc(OC)c(OC)c1 (centres undefined) | i | i | i | i | i | i
O=C(CCc1cn(Cc2ccccc2F)c2ccccc12)NCc1ccc(Cl)cc1 | i | i | i | i | i | i
Cc1ccc(OCC(=O)NNC(=S)NC(=O)C(C)(C)C)c(Br)c1 | 82 | i | i | i | i | i
COc1ccc(C(=O)Oc2ccc(/C=N/O)cc2)cc1 | i | i | i | i | i | -35
